These results are taken from PubChem BioAssay AID504452 (The Scripps Research Institute Molecular Screening Center, 2011).

The experiment deals with Peroxisome proliferator-activated receptor gamma (Homo sapiens) (UniProt P37231). The experiment in a line: PPARg partial agonist activation, primary screen, cell-based, luciferase reporter, luminescence (AID 504452).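 Further: Cos-1 cells carrying PPARgamma and a response element luciferase reporter.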 To be noted: at 5 µM, stronger effect = higher value; activation (% of full agonist control): measured here: relative to full agonist control. In general terms: In a reporter assay the amount or activity of a reporter protein is the signal.
Chain of Peroxisome proliferator-activated receptor gamma (Homo sapiens) (P37231 whole entry, looked up): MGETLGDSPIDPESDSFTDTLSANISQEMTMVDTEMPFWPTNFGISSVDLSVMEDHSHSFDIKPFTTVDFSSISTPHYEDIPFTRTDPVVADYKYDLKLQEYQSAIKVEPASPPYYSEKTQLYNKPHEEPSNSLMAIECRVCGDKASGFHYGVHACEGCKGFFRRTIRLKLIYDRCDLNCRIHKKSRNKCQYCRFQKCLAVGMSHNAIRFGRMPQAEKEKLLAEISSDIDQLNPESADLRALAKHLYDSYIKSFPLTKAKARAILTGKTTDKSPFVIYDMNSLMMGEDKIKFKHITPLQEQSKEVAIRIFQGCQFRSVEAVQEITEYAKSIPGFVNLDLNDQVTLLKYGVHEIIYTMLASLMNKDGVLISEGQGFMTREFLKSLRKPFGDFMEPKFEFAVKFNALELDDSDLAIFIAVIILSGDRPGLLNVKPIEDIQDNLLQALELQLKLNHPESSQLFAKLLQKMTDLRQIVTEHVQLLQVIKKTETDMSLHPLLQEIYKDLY

SMILES strings stand for the structures. The source made the active and inactive calls. No stated cut-off is given here; in the data, active means activation above about 85%; inactive means the rest.

As for `O=C(Cn1c(=O)c(=O)n(Cc2ccccc2)c2ccc(Cl)cc21)Nc1cc(F)ccc1F`, the activation (% of full agonist control) is 28.4% and the activation (% of partial agonist control) is 62.9% (inactive).

Take `CCc1ccc(N2CC(C(=O)OCC(=O)Nc3ccc(C(C)=O)cc3)CC2=O)cc1` (configuration not stated): the activation (% of full agonist control) was 31% and the activation (% of partial agonist control) is 68.6% (inactive).

Take `O=C1CC(NS(=O)(=O)c2ccc3ccccc3c2)CN1c1ccccc1` (configuration not stated): the activation (% of full agonist control) worked out at 31.7% and the activation (% of partial agonist control) is 70.2% (inactive).

Regarding `O=c1[nH]c2cc3c(cc2cc1CN(CCN1CCOCC1)C(=S)NCC1CCCO1)OCO3` (configuration not stated), the activation (% of full agonist control) was 26.6% and the activation (% of partial agonist control) is 59% (inactive).

Turning to `O=C1C(=O)N(Cc2ccccc2)C(c2cccc(O)c2)/C1=C(\O)c1ccc2c(c1)OCCO2` (configuration not stated), the activation (% of full agonist control) came out at 25.6% and the activation (% of partial agonist control) was 56.7% (inactive).

With `COC(=O)C1=CN(Cc2ccc(C)cc2)C=C(C(=O)OC)C1c1ccc(F)c(F)c1`, the activation (% of full agonist control) is 36.2% and the activation (% of partial agonist control) is 80.2% (inactive).

For `O=C1C(=O)N(CCCn2ccnc2)C(c2ccc(Cl)cc2)/C1=C(\O)c1ccc2c(c1)OCCO2` (configuration not stated), the activation (% of full agonist control) was 41.5% and the activation (% of partial agonist control) was 91.9% (active).

For the molecule `Cc1ccc2nc(N3C(=O)C(O)=C(C(=O)c4ccc(C)o4)C3c3ccco3)sc2c1` (configuration not stated), the activation (% of full agonist control) amounted to 45.8% and the activation (% of partial agonist control) is 101% (active).

In the case of `COc1cccc(CN2CCN(Cc3ccc4c(NC(C)=O)cccc4n3)CC2CCO)c1` (configuration not stated), the activation (% of full agonist control) was determined as 36.5% and the activation (% of partial agonist control) was 80.7% (inactive).

For the molecule `O=C(O)CCC(=O)N1CCc2cc(S(=O)(=O)NCCc3ccc(Cl)cc3)ccc21`, the activation (% of full agonist control) came to 35.9% and the activation (% of partial agonist control) is 79.6% (inactive).

As for `CC(C(=O)N1CCN(c2ccccc2)CC1)N1C(=O)C2CC=CCC2C1=O` (configuration not stated), the activation (% of full agonist control) was 32.1% and the activation (% of partial agonist control) is 71.1% (inactive).

Consider `CCN(CC)S(=O)(=O)c1ccc(N2CCOCC2)c(NC(=O)C(C)Oc2ccc(F)cc2)c1` (configuration not stated), for which the activation (% of full agonist control) is 29.3% and the activation (% of partial agonist control) was 64.8% (inactive).

As for `Cc1ccccc1NC(=O)CC1C(=O)Nc2ccccc2N1CC(=O)N(C)C1CCS(=O)(=O)C1` (configuration not stated), the activation (% of full agonist control) came to 47% and the activation (% of partial agonist control) is 104% (active).

On to `COCCn1cnc2c1c(=O)n(Cc1cc(C(C)=O)ccc1OC)c(=O)n2Cc1ccccc1`, for which the activation (% of full agonist control) was 39.8% and the activation (% of partial agonist control) was 88.2% (active).

In the case of `O=C(NCCc1c[nH]c2ccccc12)N[C@@H](Cc1ccccc1)C(=O)O`, the activation (% of full agonist control) was 33.3% and the activation (% of partial agonist control) is 73.7% (inactive).

For `COC(=O)C1=CN(Cc2ccc(F)cc2)C=C(C(=O)OC)C1c1ccc(O)c(OC)c1`, the activation (% of full agonist control) stood at 26.8% and the activation (% of partial agonist control) was 59.4% (inactive).

For the molecule `O=C(Cn1nc(Cc2ccncc2)c2ccccc2c1=O)N1CCN(C(=O)c2ccco2)CC1`, the activation (% of full agonist control) is 36.2% and the activation (% of partial agonist control) is 80.2% (inactive).

For `O=C(Nc1cc(F)ccc1F)C1CCCN(c2ncnc3c2nc2n3CCCCC2)C1` (configuration not stated), the activation (% of full agonist control) was found to be 32.1% and the activation (% of partial agonist control) is 71% (inactive).

On to `COc1ccc2c(c1)c(CCN1C(=O)c3ccccc3C1=O)cn2C(=O)c1ccco1`, for which the activation (% of full agonist control) was determined as 27.3% and the activation (% of partial agonist control) was 60.4% (inactive).

For the molecule `COC(=O)c1ccc(NC(=O)C(=O)c2cn(CC(=O)N3CCOCC3)c3ccccc23)cc1`, the activation (% of full agonist control) worked out at 32.1% and the activation (% of partial agonist control) is 71.1% (inactive).

`NC(=O)C1CCCN(Cc2c(C(=O)N3CCc4ccccc4C3)nc3ccc(Cl)cn23)C1` (configuration not stated): the activation (% of full agonist control) turned out to be 30.2% and the activation (% of partial agonist control) was 66.9% (inactive).

As for `CCOc1ccc(C2c3[nH]c4ccccc4c3CCN2Cc2cccn2-c2ncccn2)cc1` (configuration not stated), the activation (% of full agonist control) was 39.5% and the activation (% of partial agonist control) is 87.5% (active).

In the case of `O=C(O)CC(NC(=O)C(c1ccccc1)c1ccccc1)c1ccc(F)cc1` (configuration not stated), the activation (% of full agonist control) was found to be 27.7% and the activation (% of partial agonist control) was 61.3% (inactive).

With `Cc1nn(CC(=O)N2CCC(N3CCCCC3)CC2)c(=O)c2c1sc1ccccc12`, the activation (% of full agonist control) was determined as 27.9% and the activation (% of partial agonist control) is 61.8% (inactive).

Consider `Cc1nn(Cc2cccc(C(=O)Nc3ccn(Cc4ccccc4F)n3)c2)c(C)c1[N+](=O)[O-]`, for which the activation (% of full agonist control) turned out to be 32.8% and the activation (% of partial agonist control) was 72.6% (inactive).

For the molecule `CCOC(=O)N1CCN(C(=O)c2ccc(S(=O)(=O)c3ccc(C)cc3)c(NC(C)=O)c2)CC1`, the activation (% of full agonist control) was 37.2% and the activation (% of partial agonist control) is 82.4% (inactive).

Take `O=C(O)CC1=C(Nc2ccccc2)C(=O)N(c2ccccc2)C1c1ccc(F)cc1` (configuration not stated): the activation (% of full agonist control) was 31% and the activation (% of partial agonist control) was 68.7% (inactive).

In the case of `Cc1[nH][nH]c(=O)c1C(c1c(C)[nH][nH]c1=O)c1cn(Cc2cccc3ccccc23)c2ccccc12`, the activation (% of full agonist control) was 37.6% and the activation (% of partial agonist control) was 83.3% (inactive).

Take `COc1cc(C(CC(=O)Nc2cccc(C)n2)N2Cc3ccccc3C2=O)cc(OC)c1OC` (configuration not stated): the activation (% of full agonist control) came to 29.1% and the activation (% of partial agonist control) is 64.3% (inactive).

On to `O=C(NC(Cc1ccccc1)C(=O)O)/C(=C/c1cccc([N+](=O)[O-])c1)NC(=O)c1ccco1` (configuration not stated), for which the activation (% of full agonist control) was 41.5% and the activation (% of partial agonist control) was 91.8% (active).

With `COc1ccc(O)c(C(=O)c2cc(C#N)c(=O)n(-c3ccc(Cl)cc3)c2)c1`, the activation (% of full agonist control) came out at 40% and the activation (% of partial agonist control) was 88.5% (active).

With `COc1ccccc1N1C(=O)C2C(C(=O)c3ccccc3)=NN(c3ccc(C)cc3)C2C1=O` (configuration not stated), the activation (% of full agonist control) worked out at 47.8% and the activation (% of partial agonist control) was 106% (active).

Regarding `COc1ccc(NC(=O)C(=O)c2cn(CC(=O)N3CCCC3)c3ccccc23)c(OC)c1`, the activation (% of full agonist control) was found to be 32.9% and the activation (% of partial agonist control) was 72.7% (inactive).

For the molecule `COc1ccc(CN2CCN(Cc3ccc(C)cc3)C(CCO)C2)cc1OC` (configuration not stated), the activation (% of full agonist control) worked out at 33.7% and the activation (% of partial agonist control) was 74.6% (inactive).

As to `Cn1cc(CNCc2cn[nH]c2-c2ccc(F)cc2)c(-c2ccc3c(c2)OCCO3)n1`, the activation (% of full agonist control) stood at 29.7% and the activation (% of partial agonist control) was 65.8% (inactive).

Regarding `COc1ccc(S(=O)(=O)N2CCCCC2)cc1NC(=O)C1CSC2(C)CCC(=O)N12` (configuration not stated), the activation (% of full agonist control) was 40.2% and the activation (% of partial agonist control) was 89% (active).
